Bioassay records deposited in PubChem BioAssay by National Center for Advancing Translational Sciences (NCATS).
Only a selection was taken, and hits are over-represented in it overall.
Pf Dd2 inh: qHTS Primary assay for Inhibitors of Plasmodium falciparum Dd2 growth in vitro; Potency, µM (highest dose often 28.9 µM), for the others: top-dose activity, negative = inhibition, actives largely listed as inhibitors; P. falciparum Dd2 growth, SYBR Green, 72 h; hit rate 4.3% among 120,000; AID 1347417, 2020; active = well fitted inhibition curve with a large enough effect;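 note: plate controls were DMSO vehicle for no effect and reference drug for full effect; nearly all actives have a fitted effect of over 65% in size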
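Infected erythrocytes (Dd2, 0.3% parasitemia, 2.5% hematocrit final) are added to compound in RPMI-1640/Albumax II medium, grown 72 h at 37C in low oxygen, then lysed with saponin/Triton-X containing SYBR Green and read by fluorescence.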
Numbers without * were called inactive; [ ] = another dose, or the depositor's remark. Potency is the fitted concentration of half-maximal effect.

For O=C(c1ccc(Cl)cc1)N1CCC(N2CCCCC2=O)CC1 the results were Pf Dd2 inh 2%.
COC[C@H]1C[C@@H](NCc2cccc(Cl)c2)[C@H](O)[C@@H]1O was read as Pf Dd2 inh inactive.
O=C1N[C@@H]2CCN(C(=O)c3ccc(-c4ccccc4)cc3)[C@@H]2C(=O)N1c1ccc(F)cc1 was read as Pf Dd2 inh inactive.
COc1ccccc1CC(=O)N1CCC2(CC1)N=C(c1ccc(Cl)cc1)NO2 was read as Pf Dd2 inh -35%.
For O=C(CCn1cnc2ccccc2c1=O)N1CCCC(Nc2ccccc2)C1 (stereo not given) the results were Pf Dd2 inh 2%.
For COc1cccc(C(=O)NC2CCc3nnc(C4CC4)n3CC2)c1C (stereo not given) the results were Pf Dd2 inh 6%.
`CN(CCc1ccccn1)[C@H]1[C@@H]2OC[C@@H](O2)[C@@H](N(CC2CC2)CC2CC2)[C@@H]1O` gave Pf Dd2 inh inactive.
For COc1cccc(NC(=O)c2ccc(N3CC4CC(C3)[C@H]3CCCC(=O)N3C4)nc2)c1 (stereo not given in full) the results were Pf Dd2 inh inactive.
`Cc1ccc(-n2cc(CN3CCN4CCCC4C3)c(-c3cccc(C)c3)n2)cc1` (stereo not given) gave Pf Dd2 inh 13µM*.
Screening O=C(CCn1cncn1)N1CCOC(CC(c2ccccc2)c2ccccc2)C1 (stereo not given) returned Pf Dd2 inh -9%.
Screening CNC(=O)c1noc([C@@H]2CC(F)(F)CN2C2CCOCC2)n1 returned Pf Dd2 inh 12%.
`CCn1ccc(C(=O)N2CC(c3nnc(-c4ccc(C)cc4)o3)C3(CCOCC3)C2)n1` (stereo not given) gave Pf Dd2 inh inactive.
Screening CCNC(=O)N[C@H]1[C@H](O)[C@@H](N2CCCCC2)[C@@H]2OC[C@H]1O2 returned Pf Dd2 inh 3%[44.1 µM].
For Cc1nc(N2CCC(NC(=O)c3nccc4ccccc34)CC2)cc(C(F)(F)F)n1 the results were Pf Dd2 inh -17%.
`CN1C(=O)C2(CCN(Cc3ccc(C(F)(F)F)cc3)C2)c2ccccc21` (stereo not given) gave Pf Dd2 inh inactive.
CSc1ccc(CNC(=O)c2nnn3c2COC(c2ccc(F)cc2)C3)cc1 (stereo not given) was read as Pf Dd2 inh inactive.
For CC(C)N1CC(c2nc(-c3ccc4nc[nH]c4c3)no2)CC1=O (stereo not given) the results were Pf Dd2 inh 10%.
For C#CCOc1ccc(-c2nnc(Nc3cccc(C)c3)c3ccccc23)cc1 the results were Pf Dd2 inh -4%.
CCOc1ccc(NC(=O)N2CC(c3nnc(-c4ccncc4)o3)C3(CCOCC3)C2)cc1 (stereo not given) was read as Pf Dd2 inh -11%.
For CCOc1ccc(C(=O)Nc2ccc(S(=O)(=O)Nc3nc(C)cc(C)n3)cc2)cc1OC the results were Pf Dd2 inh 9%.
Screening CCOc1ccccc1CN1CCCC(c2nc(-c3cccnc3)no2)CCNC(=O)CC1 (stereo not given) returned Pf Dd2 inh 4µM*.
CC(C)C[C@@H]1N[C@H](C(=O)O)Cc2cn(CC3CCC3)c3cccc1c23 was read as Pf Dd2 inh inactive.
Screening Cc1ccc(C(=O)N2CCC3(CC2)Nc2ccccc2NC3=O)cc1O returned Pf Dd2 inh -7%.
Screening Clc1cccnc1-c1cc(NCc2ccccn2)nc2[nH]ccc12 returned Pf Dd2 inh 8.9µM*.
COc1ccc(-c2cc(-c3cnn(C)c3)cn3cncc23)cn1 was read as Pf Dd2 inh 10µM*.
`O=C(Nc1ccc2c(N3CCOCC3)ncnc2c1)c1cccc(Br)c1` gave Pf Dd2 inh 0.89µM*.
For O=C1CC(c2ccccc2)N(Cc2ccccn2)CCCCCN1 (stereo not given) the results were Pf Dd2 inh -17%.
Screening Cc1ccc(C)c(NC(=O)NCC2CCOCC2)c1 returned Pf Dd2 inh 1%.
COc1cc(CNCC2CCOCC2)ccc1OCC(O)CN(C)C1CCCCC1 (stereo not given) was read as Pf Dd2 inh 13µM*.
For CN(C)C(=O)CO[C@H]1CCOC[C@H]1NC(=O)c1ccc2n[nH]nc2c1 the results were Pf Dd2 inh 3%.
`COC[C@@H]1CN(Cc2cccc(C)c2)C[C@H]1C(=O)NC1CC1` gave Pf Dd2 inh inactive.
For O=C(c1ccc(N2CC[C@H](O)C2)nc1)N1CCC(Oc2cccnc2)CC1 the results were Pf Dd2 inh -14%.
NC(=O)C1CCN(CC2(O)CCCN(CCCc3ccccc3)C2=O)CC1 (stereo not given) was read as Pf Dd2 inh 3%.
Cc1nnc2n1CCC(NC(=O)NCCc1ccccc1)CC2 (stereo not given) was read as Pf Dd2 inh 21%.
O=C(Cn1nc2c(cc1=O)CCCC2)NCCn1cnc2ccccc21 was read as Pf Dd2 inh 12%.
For Cn1nccc1CN1CC2(C1)NC(=O)c1ccccc1O2 the results were Pf Dd2 inh -17%[44.1 µM].
For COCCNc1sc(S(=O)(=O)c2ccc(C)cc2)nc1S(=O)(=O)c1ccc(C)cc1 the results were Pf Dd2 inh -16%.
Screening c1ccc(Nc2c(-c3ccccc3)nc3ncccn23)cc1 returned Pf Dd2 inh inactive.
O=C(NCc1cccc(Cl)c1)c1noc(-c2ccc(F)cc2)n1 was read as Pf Dd2 inh -12%.
For CS(=O)(=O)N1CCC(OC2CCN(C(=O)NC3CCCC3)CC2)CC1 the results were Pf Dd2 inh -7%.
CN(C)c1ccc2nnc(-c3cc(C(=O)N(C)c4ccccc4)ccn3)n2n1 was read as Pf Dd2 inh -17%[44.1 µM].
For CCCNC(=O)[C@H]1CCC[C@H]1NC(=O)c1ccc(OC)cc1 the results were Pf Dd2 inh -14%.
Screening CNC(=O)[C@@H]1CN(C(=O)c2cncn2C)C[C@H]1COC returned Pf Dd2 inh -19%.
`CC(=O)N1CCc2c(sc3c2c(=O)n(Cc2ccccc2)c(=O)n3Cc2ccc(C)cc2)C1` gave Pf Dd2 inh -10%.
Screening CCOC(=O)c1ccc(Nc2nc(N)c3cc(OC)c(OC)cc3n2)cc1 returned Pf Dd2 inh 1.3µM*.
Screening CC(C)CN1CCCC(c2nc3ccc(F)cc3c(=O)[nH]2)C1 (stereo not given) returned Pf Dd2 inh 5µM*.
For Cc1ncoc1C(=O)N1CC[C@@H]2COCCN(Cc3ccncc3)[C@@H]2C1 the results were Pf Dd2 inh 4%.
For COc1ccccc1C(=O)N1CCC2(C1)NC(=O)c1ccccc1CO2 (stereo not given) the results were Pf Dd2 inh -23%.
`COc1ccc(NC(=O)CCC2CCCN(C(=O)C3=C(C)OCCO3)C2)cc1Cl` (stereo not given) gave Pf Dd2 inh 3.2µM*.
CCOC(=O)c1c(NC(=O)COc2ccccc2F)sc2c1CCCC2 was read as Pf Dd2 inh -12%.
Screening O=C(c1ccccc1)N1CCC2(CC1)CC(N(Cc1ccc(F)cc1)C1CC1)CCO2 (stereo not given) returned Pf Dd2 inh 7.9µM*.
For Cc1cnc(C(=O)N[C@@H]2CCC[C@@H]2C(=O)NCCC2=CCCCC2)cn1 the results were Pf Dd2 inh -9%.
`C=CCN1CC2(CCC1=O)CCN(C(=O)C(C)n1cc(C)cn1)CC2` (stereo not given) gave Pf Dd2 inh -2%.
`CCOCc1nc(C2CCCN(C(=O)c3ccc(OC)cc3)C2)no1` (stereo not given) gave Pf Dd2 inh inactive.
